From ChEMBL document CHEMBL1201862, “PubChem BioAssay data set” (2004) come the findings set out here.

SMILES strings stand for the structures. About 2,100 (0.53%) of roughly 400,000 compounds were called active. Inconclusive results (about 14%) are left out. The rule behind the calls is not given here. Shown is part of a subset that was picked to be rich in actives.

Chain of Ataxin-2 (Homo sapiens) (Q99700 whole entry): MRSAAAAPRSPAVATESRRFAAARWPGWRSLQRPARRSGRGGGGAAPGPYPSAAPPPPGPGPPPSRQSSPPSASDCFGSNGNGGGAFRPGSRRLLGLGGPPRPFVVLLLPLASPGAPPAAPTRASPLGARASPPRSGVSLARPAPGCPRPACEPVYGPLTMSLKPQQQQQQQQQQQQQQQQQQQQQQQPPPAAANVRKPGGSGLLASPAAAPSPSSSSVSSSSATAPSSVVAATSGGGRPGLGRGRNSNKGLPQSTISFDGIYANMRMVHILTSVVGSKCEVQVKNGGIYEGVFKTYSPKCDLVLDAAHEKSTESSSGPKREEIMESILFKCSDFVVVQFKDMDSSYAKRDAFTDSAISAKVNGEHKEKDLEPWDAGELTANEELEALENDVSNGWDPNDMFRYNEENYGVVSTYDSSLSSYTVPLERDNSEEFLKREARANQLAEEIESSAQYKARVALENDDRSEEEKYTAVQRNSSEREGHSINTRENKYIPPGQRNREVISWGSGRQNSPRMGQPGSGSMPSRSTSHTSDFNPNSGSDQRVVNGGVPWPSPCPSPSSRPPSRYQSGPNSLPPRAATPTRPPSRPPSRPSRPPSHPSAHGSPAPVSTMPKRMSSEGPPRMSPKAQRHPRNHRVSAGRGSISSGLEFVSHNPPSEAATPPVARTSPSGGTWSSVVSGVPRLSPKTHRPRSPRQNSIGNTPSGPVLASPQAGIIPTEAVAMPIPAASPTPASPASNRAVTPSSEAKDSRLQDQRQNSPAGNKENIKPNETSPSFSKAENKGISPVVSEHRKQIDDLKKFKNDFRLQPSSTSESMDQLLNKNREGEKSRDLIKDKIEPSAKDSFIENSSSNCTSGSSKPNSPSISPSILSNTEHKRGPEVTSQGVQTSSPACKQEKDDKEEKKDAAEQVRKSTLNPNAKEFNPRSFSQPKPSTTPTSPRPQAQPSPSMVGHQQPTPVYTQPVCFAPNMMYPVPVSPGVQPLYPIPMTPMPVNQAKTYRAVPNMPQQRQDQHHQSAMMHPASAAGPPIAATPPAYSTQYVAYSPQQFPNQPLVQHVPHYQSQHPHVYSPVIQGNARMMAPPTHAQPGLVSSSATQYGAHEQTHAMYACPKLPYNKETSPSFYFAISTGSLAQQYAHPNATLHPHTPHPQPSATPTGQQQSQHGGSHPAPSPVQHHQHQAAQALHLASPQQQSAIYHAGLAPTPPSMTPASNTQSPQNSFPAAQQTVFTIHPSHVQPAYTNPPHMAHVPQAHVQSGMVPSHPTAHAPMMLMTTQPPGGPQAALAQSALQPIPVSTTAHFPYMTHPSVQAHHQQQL

This assay addresses Ataxin-2 (Homo sapiens) (UniProt Q99700). Kind of assay: qHTS for Inhibitors of ATXN expression. The class given is functional. In general terms: In qHTS, concentration-response curves come from the screen itself.
With `Cc1nn(-c2ccccc2)c(C)c1C(=O)Oc1ccccc1`, the Potency entry was “inactive”.

`CSc1ccccc1NC(=O)CN(C)C(=O)CNc1ccc(C(F)(F)F)cc1[N+](=O)[O-]`: the Potency entry is “inactive”.

Take `N#C/C(=C\c1ccncc1)c1nc2c(s1)CCCC2`: the Potency entry was “inactive”.

Take `COc1ccccc1N1C(=O)CC(N(O)c2ccccc2)C1=O` (centres undefined): the Potency entry is “inactive”.

Take `Cc1ccc(-n2c(C)cc(C(=O)COc3cccnc3[N+](=O)[O-])c2C)cc1`: the Potency result was “inactive”.

As to `Cc1cscc(C)c1=S`, the Potency result is “inactive”.

Consider `COc1cc(/C=C/C(=O)OCC(=O)NC2CCS(=O)(=O)C2)ccc1OC(F)F` (centres undefined), for which the Potency result is “inactive”.

Turning to `COc1ccc(-c2cc(C(F)(F)F)n3nc(C(=O)NCCN4CCOCC4)cc3n2)cc1`, the Potency result was “inactive”.

As for `COc1ccc(-n2nc3c(N4CCCC(C(=O)NCCc5ccccc5C)C4)nnc(C)c3c2C)cc1` (centres undefined), the Potency was 20 µM (active).

As for `Cc1nc2ccccc2nc1OCC(=O)Nc1ccc(F)cc1`, the Potency result is “inactive”.

As to `CCCc1c(C(=O)N/N=C/c2c[nH]c3ccccc23)nnn1-c1nonc1N`, the Potency result is “inactive”.

Turning to `CC(=O)C1=NN(c2ccccc2)C(c2ccc3c(c2)OCO3)N1c1ccccc1` (centres undefined), the Potency entry was “inactive”.

As for `CN(C)CCCN(C(=O)c1cccs1)c1nc2cc3c(cc2s1)OCO3`, the Potency result is “inactive”.

For `Cc1ccc(C(=O)CC(=O)c2ccccc2C)c(O)c1`, the Potency result was “inactive”.

For the compound `CC1(C(=O)OCC(=O)Nc2cc(S(=O)(=O)N3CCOCC3)ccc2Cl)CC1(Cl)Cl` (centres undefined), the Potency result was “inactive”.

`CCCCn1c(=N)n(CC(=O)c2ccc(Br)s2)c2ccccc21`: the Potency was 39.8 µM (active).

In the case of `N#Cc1c(-c2ccc(Cl)cc2)c2c([nH]c1=O)-c1ccccc1OC2`, the Potency result is “inactive”.

As to `Cc1ccc2oc(=O)c3cnn(CC(=O)Nc4ccccc4N4CCN(C)CC4)c3c2c1`, the Potency was 7.08 µM (active).

For the compound `COc1cccc(N2CCc3c(C)nc4ccc(Cl)cc4c32)c1`, the Potency result is “inactive”.

`FC(F)(F)c1cc(CCN2CCNC[C@@H]2CC2CCCCC2)cc(C(F)(F)F)c1`: the Potency is 20 µM (active).

For the compound `COC(=O)c1cc(CN2CCN(c3ccccc3)CC2)ccc1O`, the Potency entry is “inactive”.

For the compound `Cc1cccc(N2CC(c3nc4ccccc4n3C)CC2=O)c1C` (centres undefined), the Potency entry is “inactive”.

`COc1cc(OC)c(OC)cc1CNCC1COc2ccccc2O1` (centres undefined): the Potency entry was “inactive”.

In the case of `COc1ccc(OC)c(NC(=O)COC(=O)c2ccc(OC)c(S(=O)(=O)N3CCOCC3)c2)c1`, the Potency result was “inactive”.

In the case of `CCN1C(c2ccccc2)=C(c2ccccc2)S/C1=C\C=C1/SC(=S)N(C)C1=O`, the Potency is 22.4 µM (active).

As to `COc1ccc(C(=O)c2sc(Nc3ccccc3)nc2C)cc1`, the Potency result is “inactive”.

For `COc1ccc(CNC(=O)COC(=O)c2ccc(C)c(S(=O)(=O)N3CCOCC3)c2)cc1OC`, the Potency entry was “inactive”.

Regarding `O=C(Cn1cnc2ccccc21)N1CCN(S(=O)(=O)c2ccccc2)CC1`, the Potency result is “inactive”.

Consider `Cc1cc2nc(-c3ccco3)c(Cc3ccccc3C(F)(F)F)n2c(C)c1Br`, for which the Potency was 39.8 µM (active).

`O=S(=O)(Nc1nc2n(n1)C(c1ccc(F)cc1)C=C(c1ccccc1)N2)c1ccccc1` (centres undefined): the Potency result is “inactive”.

For `COCCCn1c(C)nnc1SCc1ccc(C(C)(C)C)cc1`, the Potency result is “inactive”.

As for `O=c1cc(CN2CCN(S(=O)(=O)c3ccc4c(c3)OCCO4)CC2)c2ccc(O)cc2o1`, the Potency result is “inactive”.

`N#CCSc1ccc2nc(-c3ccccc3)cn2n1`: the Potency result is “inactive”.

Regarding `CCN(CC)c1ccc(-c2nc3cnccn3c2NC2CCCC2)cc1`, the Potency result was “inactive”.

As to `Cc1cc2nn(-c3ccc(Cl)cc3)nc2cc1N`, the Potency entry is “inactive”.

In the case of `Fc1ccc(-n2c(S)nnc2-c2ccc3ccccc3n2)cc1Cl`, the Potency entry is “inactive”.

Take `COc1ccc(Cl)cc1NC(=O)CN1C(=O)NC(C)(Cc2ccc(OC)c(OC)c2)C1=O` (centres undefined): the Potency entry was “inactive”.

With `Cc1cccc(-n2cnc3cc(C(=O)NCCN4CCOCC4)ccc32)c1`, the Potency entry is “inactive”.

Regarding `CC(O)CNC12CC3CC(CC(C3)C1)C2` (centres undefined), the Potency entry is “inactive”.

As to `CCOc1ccccc1NC(=O)Cn1ncc2ccc([N+](=O)[O-])cc21`, the Potency entry was “inactive”.

As to `Cc1ccc(S(=O)(=O)C(C#N)c2nc3ccccc3nc2N2CC(C)OC(C)C2)cc1C` (centres undefined), the Potency result was “inactive”.

`O=C(COC(=O)/C=C/c1ccccc1)NCCC1=CCCCC1`: the Potency result is “inactive”.

With `COCCn1c(=N)c(C(=O)NCC2CCCO2)cc2c(=O)n3ccccc3nc21` (centres undefined), the Potency entry is “inactive”.

Consider `CN(Cc1ccc(OC(F)F)cc1)C(=O)C1CCN(S(=O)(=O)c2ccc3c(c2)OCCO3)CC1`, for which the Potency result was “inactive”.

Turning to `COc1cc2c(cc1OC)C(SC)=NC1(CCCC1)C2`, the Potency was 35.5 µM (active).

With `O=C(O)c1ccc2nc(-c3ccco3)c(-c3ccco3)nc2c1`, the Potency entry is “inactive”.

Take `O=C1c2cccc3c(O)ccc(c23)C(=O)N1c1ccc(Cl)cc1`: the Potency entry is “inactive”.

For `COc1cc(/C=C2\C(=N)N3N=C(CC(=O)N4CCOCC4)SC3=NC2=O)cc(OC)c1O`, the Potency result was “inactive”.

`CCCCNC(=O)C(C)N(CCN(C)C)C(=O)CCCN1C(=O)NC(c2ccc(Cl)cc2)C(C(=O)OCc2ccccc2)=C1C` (centres undefined): the Potency was 25.1 µM (active).

Regarding `Cc1cc(NC(=O)Cn2cc([N+](=O)[O-])cn2)n(Cc2ccc(F)cc2)n1`, the Potency entry is “inactive”.

For the compound `Nc1c(C(=O)Nc2ccc(S(=O)(=O)N3CCCC3)cc2)sc2nc3ccc(OC(F)(F)F)cc3cc12`, the Potency is 4.47 µM (active).

`CCOC(=O)C(CC)Sc1ccc2nnc(-c3cccnc3)n2n1` (centres undefined): the Potency entry is “inactive”.

`COC(=O)C1=CN(Cc2cccs2)C=C(C(=O)OC)C1c1ccc(OC)cc1OC`: the Potency result is “inactive”.

Regarding `FC(F)(F)c1cccc(NC(S)=NCc2ccc(Cl)cc2)c1`, the Potency result is “inactive”.

With `Cc1ccc(Nc2nc(N)nc(CCl)n2)cc1`, the Potency was 4.74 µM (active).

Turning to `COCc1cc(C)nc2sc(C(=O)Nc3ccc(OC(F)(F)F)cc3)c(N)c12`, the Potency result is “inactive”.

Take `COC(=O)c1cc(N2CCN(C)CC2)nc2ccccc12`: the Potency entry was “inactive”.

On to `Nc1ccc(C(=O)NCc2ccccc2)cc1`, for which the Potency entry was “inactive”.

In the case of `COc1ccc(CN(C)CC(O)COc2ccc(-c3ccccc3)cc2)cc1OC` (centres undefined), the Potency was 11.2 µM (active).

In the case of `Nc1ccc(/N=N\c2ccccc2)c(N)n1`, the Potency result is “inactive”.

In the case of `CCCn1c(=N)c(C(=O)NCC2CCCO2)cc2c(=O)n3cccc(C)c3nc21` (centres undefined), the Potency entry was “inactive”.

On to `Fc1ccc(-c2nc3cnccn3c2NC2CCCC2)cc1`, for which the Potency entry was “inactive”.

Turning to `NC(=O)c1ccc(Oc2ccc(Cl)cc2)c([N+](=O)[O-])c1`, the Potency entry is “inactive”.

With `COC1=CC(=O)C(C2CC(=O)c3c(O)cc(O)cc3O2)=CC1=O` (centres undefined), the Potency is 33.6 µM (active).

Turning to `N=c1c(C(=O)NC2CCCCC2)cc2c(=O)n3ccccc3nc2n1Cc1cccnc1`, the Potency result was “inactive”.

For the compound `COc1cc(/C=C2/SC(=S)N(c3c(C)n(C)n(-c4ccccc4)c3=O)C2=O)ccc1O`, the Potency is 31.6 µM (active).

With `COCCN1C(=O)c2[nH]nc(-c3cc(C)ccc3O)c2C1c1ccc(C(C)C)cc1` (centres undefined), the Potency was 39.8 µM (active).

Consider `C/C(=N\N1C(=O)c2ccccc2NC1c1ccco1)c1ccccc1O` (centres undefined), for which the Potency is 2 µM (active).

As for `Cn1c(C(=O)NCC2CCCO2)cc2c(=O)n3ccccc3nc21` (centres undefined), the Potency result is “inactive”.

As to `CCCCN(CCCC)CC(O)Cn1cc(/C=C/C(=O)c2ccccc2)c2ccccc21` (centres undefined), the Potency result was “inactive”.

Take `CC1(C)CC(=O)C=C(Nc2cccc(C(F)(F)F)c2)C1`: the Potency result is “inactive”.

Regarding `Cc1ccc(-c2nnc(Nc3cccc(O)c3)c3ccccc23)cc1S(=O)(=O)NCC1CCCO1` (centres undefined), the Potency is 39.8 µM (active).

In the case of `CCCN(CCC)S(=O)(=O)c1ccc(C(=O)Nc2sc3c(c2C(=O)OC)CCN(CC)C3)cc1`, the Potency result is “inactive”.

Turning to `O=C(CNC(=O)c1ccccc1Br)N/N=C/c1ccccc1O`, the Potency entry was “inactive”.

With `CCCCC[C@@H](C)N1C[C@@H](COCc2ccccc2)Oc2cc(N3CC[C@H](N(C)C)C3)ccc2S1(=O)=O`, the Potency was 31.6 µM (active).

As for `NNC(=O)c1cccc(Cn2cc(Br)c([N+](=O)[O-])n2)c1`, the Potency result is “inactive”.

Regarding `C/C(=N\OCC(=O)Nc1ccccc1C(=O)O)c1cccs1`, the Potency result was “inactive”.

In the case of `Cc1cc(C)c(C#N)c(OCc2ccc(Cl)nc2)n1`, the Potency result is “inactive”.

As to `CCOC(=O)N1CCN(c2nc(-c3ccccc3)c3cc(C)ccc3n2)CC1`, the Potency entry was “inactive”.

On to `O=C(O)CC1SC(N/N=C/C2CC=CCC2)=NC1=O` (centres undefined), for which the Potency result was “inactive”.

`CC1CCN(CCCNC(=O)c2cc3c(Cl)nc4ccccc4c3s2)CC1`: the Potency was 39.8 µM (active).

For `CC(=O)/N=c1\c(C#N)cc2c(=O)n3ccccc3nc2n1CCCOC(C)C`, the Potency entry was “inactive”.

On to `CCCNC(=O)c1c(N)n(-c2cccc(OC)c2)c2nc3ccccc3nc12`, for which the Potency result is “inactive”.

In the case of `O=C(NC1CC1)c1cccc2c1C(=O)c1ccc(N3CCC(Cc4ccccc4)CC3)cc1S2(=O)=O`, the Potency result is “inactive”.

`c1ccc(COc2ncnc3c2ncn3CCCNC2CCN(Cc3ccccc3)CC2)cc1`: the Potency is 39.8 µM (active).

As for `CC(C)(C)OC(=O)N[C@@H](Cc1ccccc1)c1nnc(S(=O)(=O)Cc2cccc(F)c2)o1`, the Potency was 31.6 µM (active).

Consider `Cc1ccc(S(=O)(=O)c2cc3ccccc3nc2N)cc1`, for which the Potency result was “inactive”.

Consider `Cc1n[nH]c(C)c1S(=O)(=O)N(CC(=O)NC(C)c1ccccc1)c1ccc(C(C)C)cc1` (centres undefined), for which the Potency was 35.5 µM (active).

As for `Fc1ccc(N2N=C(c3cccs3)CC2c2ccccc2)cc1` (centres undefined), the Potency result was “inactive”.

Take `Cc1cccc2sc(N(CCN3CCOCC3)C(=O)CCS(=O)(=O)c3ccccc3)nc12`: the Potency was 39.8 µM (active).

On to `CCOc1cc(/C=N/NC(=O)c2ccc3c(c2)OCCO3)cc(Br)c1O`, for which the Potency entry is “inactive”.

Consider `COc1ccc(-n2nc3ccc(N)cc3n2)cc1`, for which the Potency entry was “inactive”.

With `CCOC(=O)c1c(C)oc2c1c(C(c1cccnc1)N1CCOCC1)c(O)c1ccccc12` (centres undefined), the Potency is 39.8 µM (active).

`Cc1ccc(C(=O)c2oc3ccccc3c2NC(=O)c2cc(-c3ccccc3O)[nH]n2)cc1`: the Potency result was “inactive”.

Consider `O=C(NC1CCCCCC1)c1cc2c(=O)n3ccccc3nc2s1`, for which the Potency entry was “inactive”.

In the case of `C[C@H](NC(=O)c1ccc(Cl)cc1)C(=O)OCn1nnc2ccccc2c1=O`, the Potency was 8.91 µM (active).

On to `Cc1ccc(/C=C/C(=O)c2ccc(N3CCOCC3)cc2)s1`, for which the Potency result is “inactive”.

For the compound `CC(C)c1ccc(NC2=NN=C(c3cccs3)CS2)cc1`, the Potency entry is “inactive”.

Take `CC(C)c1ccc(CN2CCN(C(=O)CCl)CC2)cc1`: the Potency was 15.8 µM (active).
